Outcome and AC50 data for 23 compounds are collected here from PubChem BioAssay (EPA / NIEHS).

SMILES strings stand for the structures. Records with an inconclusive call do not appear. Activity calls are given as the source filed them. How the source made its calls, unless noted: active means hit-call score of the fitted dose curve at least 0.9, where 1 is the maximum; inconclusive means response in the unintended direction; inactive means score below 0.9.

Test [1] is described as follows: IUF_NPC4_neurite_area_120hr: Leibniz Research Institute for Environmental Medicine (IUF) 120-hour Neuronal Morphology Assay for Neurite Area (NPC4) (AID 2284305). The gist of the method: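 Human fetal neural progenitor spheres (0.3 mm) plated on poly-D-lysine/laminin in N2 differentiation medium, exposed 120 h (7 concentrations, DMSO ≤0.1%, half-medium refresh day 3). Fixed, TUBB3 immunostained; mean neurite area per neuron by Omnisphero skeletonization.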

A short description of test [2]: IUF_NPC2-5_cytotoxicity_72hr: Cytotoxicity Assessment at 72 hours in the Leibniz Research Institute for Environmental Medicine (IUF) Neural Progenitor Cell Migration and Differentiation Assay for Cytotoxicity (NPC2-5) (AID 2284306).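 Further: LDH release into supernatant measured by resorufin fluorescence marking membrane damage.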 The gist of the method: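 Human fetal primary neural progenitor spheres (0.3 mm) plated on poly-D-lysine/laminin in N2 differentiation medium, exposed from day 0 at 37C. LDH-dependent resazurin-to-resorufin fluorescence in supernatant at 72 h; 7 concentrations, DMSO at most 0.1%.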

Test [3] in a line: IUF_NPC2-5_cytotoxicity_120hr: Cytotoxicity Assessment at 120 hours in the Leibniz Research Institute for Environmental Medicine (IUF) Neural Progenitor Cell Migration and Differentiation Assay (NPC2-5) (AID 2284307).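 On AC50: LDH released into supernatant as membrane damage marker via resorufin fluorescence.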 The method, boiled down:
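Sphere plating starts differentiation and exposure together at day 0. Compound solution is half-replaced on day 3. At 120 h, medium supernatant is taken for an LDH membrane-integrity read based on resazurin reduction to resorufin fluorescence.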

The nature of test [4]: IUF_NPC2-5_cell_number_120hr: Cell Number Assessment at 120 hours in the Leibniz Research Institute for Environmental Medicine (IUF) Neural Progenitor Cell Migration and Differentiation Assay (NPC2-5) (AID 2284308; active means hit-call score of the fitted dose curve at least 0.9, where 1 is the maximum; inactive means score below 0.9;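 further: count of Hoechst-stained nuclei in migration zone around plated human neural progenitor spheres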). The gist of the method: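 hNPC spheres, one per well, PDL/laminin, N2 medium, 37C, 5% CO2. Dosing day 0 → half-medium change with fresh compound day 3 → fix 120 h. Readout: Hoechst+ nuclei count, migration area; 7 concentrations plus solvent control.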

Test [5] can be described thus: IUF_NPC2-5_viability_120hr: Viability Assessment at 120 hours in the Leibniz Research Institute for Environmental Medicine (IUF) Neural Progenitor Cell Migration and Differentiation Assay (NPC2-5) (AID 2284312; active means hit-call score of the fitted dose curve at least 0.9, where 1 is the maximum; inactive means score below 0.9). The method, boiled down: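 Human fetal neural progenitor spheres (0.3 mm) plated on poly-D-lysine/laminin in N2 differentiation medium, exposed 120 h with half-medium refresh at day 3. Viability by alamar blue resazurin fluorescence; 7 concentrations, DMSO max 0.1%.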

Test [6] can be described thus: CCTE_Mundy_HCI_iCellGluta_NOG_NeuriteLength: CCTE's Neurite Outgrowth Assay in iCellGluta cells for Neurite Length, Mundy Lab (AID 2284318). The method, boiled down: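 Automated high-content imaging of betaIII-tubulin (Alexa Fluor-488) and Hoechst-stained cells gave neurite length, normalized to the DMSO baseline.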
Test [7] is described as follows: IUF_NPC1_cytotoxicity_72hr: Cytotoxicity Assessment at 72 hours in the Leibniz Research Institute for Environmental Medicine (IUF) Neural Progenitor Cell Proliferation Assay (NPC1) (AID 2284332).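 Further: rising LDH signal means more cytotoxicity.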 The method, boiled down:
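Single human fetal cortex neural progenitor spheres (GW 16-19, 0.25-0.35 mm) in EGF/FGF proliferation medium were exposed to compound for 72 h at 37C without renewal. Medium LDH release was read as resorufin fluorescence and fitted as gain-of-signal.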

Test [8] in a line: CCTE_Mundy_HCI_iCellGluta_NOG_NeuronCount: CCTE's Neurite Outgrowth Assay in iCellGluta cells for Neuron Count, Mundy Lab (AID 2284340).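 Further: cells fixed about 48 h after compound addition.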 The gist of the method: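 Neuron count read by automated high-content imaging of Hoechst 33342 and betaIII-tubulin/Alexa Fluor-488 labelling in human iPSC glutamatergic neurons. Activity fitted relative to DMSO.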
Test [9] can be described thus: CCTE_Mundy_HCI_iCellGluta_NOG_NeuriteCount: CCTE's Neurite Outgrowth Assay in iCellGluta cells for Neurite Count, Mundy Lab (AID 2284342).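 Further: chemical exposure about 48 hours starting 2 hours after plating.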
Test [10] relates to IYD (gene 389434). The test can be described thus: CCTE_GLTED_hIYD: CCTE's human Iodotyrosine Deiodinase (xIYD) Inhibition Assay, Great Lakes Toxicology and Ecology Division (GLTED) Lab (AID 2284317).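 Further: cell-free human IYD enzyme made in baculovirus insect cells; iodide freed from monoiodotyrosine measured by cerium arsenite color change at 420 nm.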 The gist of the method:
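Human IYD expressed in a baculovirus-insect cell system was incubated 3 h with monoiodotyrosine and test chemical. Released iodide, separated on Dowex columns, was quantified by the Sandell-Kolthoff reaction at 420 nm; plates were normalized to MNT and DMSO/NaOH controls.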

Test [11] in a line: CCTE_Deisenroth_5AR_NBTE_donor: CCTE's 5alpha-reductase NanoBRET Target Engagement Assay […], Deisenroth Lab (AID 2284319; active means hit-call score of the fitted dose curve at least 0.9, where 1 is the maximum; inactive means score below 0.9). The note with it: actives raise or lower the signal. The gist of the method:
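In this secondary endpoint, donor luminescence from SRD5A2-NanoLuc in transfected HEK293T flags artifacts. Test chemical (10 nM - 29.9 uM) is present five hours, tracer the last two; mock-tracer wells run plate-matched; data fitted bidirectionally against DMSO.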

Test [12] in a line: CCTE_Deisenroth_5AR_NBTE_acceptor: CCTE's 5alpha-reductase NanoBRET Target Engagement Assay - Autofluorescence Screen, Deisenroth Lab (AID 2284321; active means hit-call score of the fitted dose curve at least 0.9, where 1 is the maximum; inactive means score below 0.9;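 further: compound fluorescence in the acceptor channel under 460 nm excitation flags autofluorescence artifacts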). The note with it: actives raise or lower the signal. The gist of the method:
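Acceptor fluorescence intensity was read as an artifact-detection endpoint. Test chemicals at an assumed nominal 100 uM were excited at 460 nm across three independent runs. Activity was fitted bidirectionally against DMSO.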

In test [13] the test system is SRD5A2 (gene 6716). Nature of the test: CCTE_Deisenroth_5AR_NBTE_ratio: CCTE's 5alpha-reductase NanoBRET Target Engagement Assay - Ratio, Deisenroth Lab (AID 2284322; active means hit-call score of the fitted dose curve at least 0.9, where 1 is the maximum; inactive means score below 0.9). The settings on record: actives raise or lower the signal. The method, boiled down: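 Reverse-transfect HEK293T with pNLF1-C-SRD5A2, express 20 h. Pre-incubate cells with chemical 3 h (8-point series, 10 nM - 29.9 uM, duplicate). Add testosterone tracer, 2 h more. Add substrate/inhibitor, read donor and acceptor emission.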
(In general: In BRET a luciferase serves as donor, and the signal depends on an acceptor being close.)

Test [14] relates to SERPINA7 (gene 6906). Nature of the test: CCTE_GLTED_hTBG: CCTE's human Thyroxine-binding Globulin (TBG) Inhibition Assay, Great Lakes Toxicology and Ecology Division (GLTED) Lab (AID 2284343).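 Further: active chemicals lower fluorescence versus DMSO baseline by displacing probe.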 The gist of the method:
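Cell-free binding assay in which human TBG is incubated with test chemical for 2 hours and displacement of the fluorescent probe ANSA is read at 380 nm excitation/475 nm emission. Activity is fitted against DMSO as the negative control.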

The nature of test [15]: TAMU_PeakParms_SingleDonor1434_Asystole: Texas A&M University (TAMU) 1.5-hr Human Induced Pluripotent Stem Cell (iPSC)-derived Cardiomyocytes Calcium (Ca+2) Flux Assay for Cardiotoxicity: Asystole (quiescence of beating) (AID 2284328). The gist of the method: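 Donor 1434 iPSC-cardiomyocytes exposed 90 min at 37C, 5% CO2, to 0.2, 1, 10 and 100 uM in 0.5% DMSO. Ca2+ dye fluorescence gave average peak frequency; POD is EC95, a 95% beat-rate drop versus controls.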

Test [16] concerns TTR (gene 7276). Nature of the test: CCTE_GLTED_hTTR_0.5uM: CCTE's human Transthyretin (hTTR) Inhibition Assay, with 0.5uM TTR, Great Lakes Toxicology and Ecology Division (GLTED) Lab (AID 2284320; active means hit-call score of the fitted dose curve at least 0.9, where 1 is the maximum; inactive means score below 0.9). The method, boiled down:
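Cell-free displacement assay in which human TTR at 0.5 uM was incubated with test chemical for 2 h. Displacement of the ANSA probe was read by fluorescence at 380 nm excitation/475 nm emission. Loss of signal was fitted in the positive direction versus DMSO.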

What is called AC50 is the midpoint of the concentration-response curve, whichever way the signal moves.

Regarding `COCCc1ccc(OCC(O)CNC(C)C)cc1` (configuration not stated), the outcome in test [1], in [2], in test [3], in [4], in test [5] and in test [6] was inactive. Also, the call in test [7], in [8] and in test [9] was inactive.
Regarding `Nc1ccc(N)c2c1C(=O)c1ccccc1C2=O`, the call in test [10] and in test [11] was inactive. Also, the concentration at half-maximal activity (AC50) in test [12] was 7.65 µM (active); in [13], 2.08 µM (active).
For `O=CCc1ccccc1`, the concentration at half-maximal activity (AC50) in test [14] was 14.2 µM (active).
On to `CN(C)CCOC(C)(c1ccccc1)c1ccccn1` (configuration not stated), for which the result in [2], in test [3], in test [4], in test [5], in test [6] and in test [7] was inactive. For the same compound, the call in test [8] and in test [9] was inactive.
As to `Oc1c(Cl)cc(Cl)c(Cl)c1Cc1c(O)c(Cl)cc(Cl)c1Cl`, the concentration at half-maximal activity (AC50) in test [1] is 0.264 µM (active); in test [2], 0.702 µM (active); in test [3], 0.295 µM (active); in test [4], 0.204 µM (active); in [5] it was 0.147 µM (active); in [15] it was 2.11 µM (active). Moreover, in test [7], the call was inactive.
On to `C[C@H]1O[C@@H](O[C@H]2[C@@H](O)C[C@H](O[C@H]3[C@@H](O)C[C@H](O[C@H]4CC[C@@]5(C)[C@H](CC[C@@H]6[C@@H]5C[C@@H](O)[C@]5(C)[C@@H](C7=CC(=O)OC7)CC[C@]65O)C4)O[C@@H]3C)O[C@@H]2C)C[C@H](O)[C@@H]1O`, for which the compound was called inactive in test [11] and in test [12]. Further, in [13], the concentration at half-maximal activity (AC50) was 0.354 µM (active).
Turning to `CCCCCCCCCCCCCC(=O)OCC(O)CO` (configuration not stated), the half-maximal activity concentration (AC50) in [10] is 100 µM (active).
Regarding `C=CC(=O)OCCCC`, the compound was called inactive in test [11], in [12] and in test [13].
Turning to `Clc1ccc(C(c2ccccc2Cl)C(Cl)Cl)cc1` (configuration not stated), the outcome in test [11], in [12] and in test [13] was inactive. The concentration at half-maximal activity (AC50) in test [14] is 1.79 µM (active).
Turning to `CCCCCCCCC=CCCCCCCCC1=NCCN1CCO`, in [10], the half-maximal activity concentration (AC50) was 66.2 µM (active).
As for `COCCOCCOCCO`, the compound was classed as inactive in [1], in test [2], in [3], in test [4], in [5] and in test [6]. In addition, the compound was called inactive in test [7], in test [8] and in [9].
With `BrCc1cccc(Oc2ccccc2)c1`, in test [14], the AC50 was 23.3 µM (active).
In the case of `CC(=O)O[C@H]1C[C@@H]2CC[C@@]1(C)C2(C)C`, the result in [11], in test [12] and in [13] was inactive.
For `CCc1cc(Cc2cc(CC)cc(C(C)(C)C)c2O)c(O)c(C(C)(C)C)c1`, in test [10], the AC50 is 102 µM (active).
In the case of `O=C(Nc1ccc2c(O)c(N=Nc3ccc(N=Nc4ccc(S(=O)(=O)O)cc4)cc3)c(S(=O)(=O)O)cc2c1)c1ccccc1`, the AC50 in test [10] is 91.3 µM (active); in test [11], 9.98 µM (active); in test [13] it was 11.6 µM (active); in test [14] it was 16.6 µM (active). Also, in test [12], the call was inactive.
On to `O=[N+]([O-])c1ccc(O)cc1C(F)(F)F`, for which the call in [11] and in test [12] was inactive. Besides, the figures for the AC50 in [13] and in [14] were 50 µM (active) and 28.2 µM (active), respectively.
With `CCCCCCCCCCCCCCN(CCO)CCO`, the AC50 in test [10] is 38.6 µM (active); in test [11], 62.3 µM (active); in test [12], 50 µM (active); in [13] it was 77.7 µM (active).
Turning to `CC(CN=Cc1ccccc1O)N=Cc1ccccc1O` (configuration not stated), the outcome in test [11], in [12] and in test [13] was inactive.
On to `N[C@@H](Cc1cc(I)c(Oc2cc(I)c(O)c(I)c2)c(I)c1)C(=O)O`, for which the AC50 was 0.205 µM (active) in [16] and 0.0273 µM (active) in [14].
Take `Oc1ccc2cc(SSc3ccc4cc(O)ccc4c3)ccc2c1`: the half-maximal activity concentration (AC50) in test [10] is 56.9 µM (active); in [14] it was 0.423 µM (active).
In the case of `CCCCCCC(CO)CCCC` (configuration not stated), the AC50 in test [14] was 24.2 µM (active).
On to `O=C(c1ccccc1)C(O)c1ccccc1` (configuration not stated), for which the half-maximal activity concentration (AC50) in test [14] is 15.9 µM (active).
In the case of `Cc1ccc(S(=O)(=O)Oc2ccc(N=Nc3ccc(-c4ccc(N=Nc5c(O)ccc6cc(S(=O)(=O)O)cc(S(=O)(=O)O)c56)c(C)c4)cc3C)cc2)cc1`, the concentration at half-maximal activity (AC50) was 44.4 µM (active) in [10], 11.9 µM (active) in test [13] and 3.93 µM (active) in [14]. In addition, the outcome in test [11] and in test [12] was inactive.
